Measured values published in PubChem BioAssay AID504333 (National Center for Advancing Translational Sciences (NCATS), 2011).
Out of some 360,000 compounds screened, about 16,000 (4.4%) were called active. Not shown: some 9% with an inconclusive outcome. For the sample, actives were picked, then their nearest neighbours and some compounds at random. Values without a mark were called inactive. Calls come from the whole dose curve; as a rule, active = well fitted inhibition curve with a large enough effect; inconclusive = small, poorly fitted or top-dose-only effect; inactive = no such curve, though single readings can be large or run the other way.

The compounds below were run against Bromodomain adjacent to zinc finger domain protein 2B (Homo sapiens) (UniProt Q9UIF8) (assay: qHTS Assay for Inhibitors of BAZ2B). Settings: AlphaScreen BAZ2B-H3K14Ac peptide displacement; series mostly up to 114 µM; activity change, negative = inhibition: at the top concentration.
Chain of Bromodomain adjacent to zinc finger domain protein 2B (Homo sapiens) (Q9UIF8 whole entry, looked up, the tested form may be a part): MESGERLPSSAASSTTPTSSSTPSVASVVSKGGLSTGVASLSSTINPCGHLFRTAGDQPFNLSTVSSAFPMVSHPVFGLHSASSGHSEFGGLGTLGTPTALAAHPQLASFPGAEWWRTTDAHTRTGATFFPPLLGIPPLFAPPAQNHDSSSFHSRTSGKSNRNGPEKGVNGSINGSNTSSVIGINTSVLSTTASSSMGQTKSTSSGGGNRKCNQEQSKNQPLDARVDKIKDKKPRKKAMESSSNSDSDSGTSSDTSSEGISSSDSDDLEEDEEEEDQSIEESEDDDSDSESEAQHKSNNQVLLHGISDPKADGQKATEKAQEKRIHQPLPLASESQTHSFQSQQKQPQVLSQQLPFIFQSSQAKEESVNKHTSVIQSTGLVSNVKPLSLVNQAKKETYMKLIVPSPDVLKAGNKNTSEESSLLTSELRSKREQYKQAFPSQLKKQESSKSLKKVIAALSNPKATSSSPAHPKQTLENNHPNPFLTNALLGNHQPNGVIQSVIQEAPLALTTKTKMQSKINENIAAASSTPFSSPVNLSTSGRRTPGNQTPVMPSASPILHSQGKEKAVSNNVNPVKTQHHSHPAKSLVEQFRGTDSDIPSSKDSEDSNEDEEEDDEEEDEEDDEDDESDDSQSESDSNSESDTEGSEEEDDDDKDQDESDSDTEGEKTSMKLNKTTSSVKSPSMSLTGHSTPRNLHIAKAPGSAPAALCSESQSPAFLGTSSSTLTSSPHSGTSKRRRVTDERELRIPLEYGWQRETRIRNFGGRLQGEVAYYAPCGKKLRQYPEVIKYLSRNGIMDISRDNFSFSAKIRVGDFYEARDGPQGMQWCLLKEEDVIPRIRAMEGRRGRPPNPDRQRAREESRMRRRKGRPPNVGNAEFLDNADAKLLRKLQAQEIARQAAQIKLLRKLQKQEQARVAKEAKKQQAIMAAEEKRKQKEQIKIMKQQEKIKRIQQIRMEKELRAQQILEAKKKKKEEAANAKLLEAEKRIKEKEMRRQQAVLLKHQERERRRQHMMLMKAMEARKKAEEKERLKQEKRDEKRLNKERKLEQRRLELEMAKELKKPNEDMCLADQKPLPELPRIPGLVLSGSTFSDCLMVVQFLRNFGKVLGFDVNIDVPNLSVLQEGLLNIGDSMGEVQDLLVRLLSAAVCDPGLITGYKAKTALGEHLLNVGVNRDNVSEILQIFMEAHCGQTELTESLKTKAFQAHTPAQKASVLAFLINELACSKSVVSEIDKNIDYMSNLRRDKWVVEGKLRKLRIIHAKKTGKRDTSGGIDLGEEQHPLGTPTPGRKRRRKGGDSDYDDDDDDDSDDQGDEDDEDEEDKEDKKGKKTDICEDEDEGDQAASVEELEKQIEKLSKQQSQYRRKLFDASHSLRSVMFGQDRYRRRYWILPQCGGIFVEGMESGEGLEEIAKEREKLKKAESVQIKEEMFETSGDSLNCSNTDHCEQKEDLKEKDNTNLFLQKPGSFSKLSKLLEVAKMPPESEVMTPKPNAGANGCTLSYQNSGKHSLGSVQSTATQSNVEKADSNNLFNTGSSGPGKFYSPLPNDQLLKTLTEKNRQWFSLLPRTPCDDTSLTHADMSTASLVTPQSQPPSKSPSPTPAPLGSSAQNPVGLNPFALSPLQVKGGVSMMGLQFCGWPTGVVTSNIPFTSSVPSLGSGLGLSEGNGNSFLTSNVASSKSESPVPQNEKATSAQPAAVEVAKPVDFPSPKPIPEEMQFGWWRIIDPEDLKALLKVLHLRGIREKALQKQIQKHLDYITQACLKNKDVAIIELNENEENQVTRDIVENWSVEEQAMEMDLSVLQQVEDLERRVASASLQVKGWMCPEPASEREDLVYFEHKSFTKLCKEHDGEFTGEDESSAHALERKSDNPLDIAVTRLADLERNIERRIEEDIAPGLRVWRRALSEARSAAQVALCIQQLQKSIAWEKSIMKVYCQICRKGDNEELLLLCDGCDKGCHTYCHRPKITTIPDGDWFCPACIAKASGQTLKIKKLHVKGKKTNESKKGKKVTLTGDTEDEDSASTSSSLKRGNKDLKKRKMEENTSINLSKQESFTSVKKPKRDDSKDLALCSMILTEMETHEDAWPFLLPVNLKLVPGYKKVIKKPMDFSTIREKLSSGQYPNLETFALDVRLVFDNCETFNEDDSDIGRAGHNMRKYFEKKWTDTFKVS
Method in brief: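 BAZ2B 50 nM plus b-H3(5-23)K14Ac 50 nM, PBS pH 7.4/0.01% Tween-20, 30 min RT; compound added (max 110 uM), 30 min RT; streptavidin donor/Ni-chelate acceptor beads 10 ug/mL final, 20 min dark; AlphaScreen read.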
% is set by controls: 0 for no effect and ±100 for the full control effect; potency is the fitted concentration of half-maximal effect.
Note: nearly all actives have a fitted effect of over 60% in size.

Structure (SMILES) | activity change, negative = inhibition | Potency
CCOC(=O)C1C(c2ccc(Cl)cc2)NC(=S)NC1(O)C(F)(F)F (configuration not stated) | 12.4% | 
CCc1ccccc1N1C(=O)CN(S(=O)(=O)CC)CC1(C)C(=O)NC1CCCCC1 (configuration not stated) | 4.83% | 
O=C(CN1C(=O)COc2ccccc21)NCCN1CCc2ccccc2C1 | -19.6% | 
CCOc1ccc(Nc2nc3c(S(=O)(=O)c4cccc(Cl)c4)nnn3c3ccsc23)cc1 | -13% | 
CCOC(=O)c1ccc2c(c1)N(Cc1cccc(OC)c1)C(=O)c1ccccc1S2(=O)=O | 4.73% | 
CC(C)Cn1c(-c2ccc(S(=O)(=O)N3CCOCC3)cc2)csc1=Nc1cc(Cl)ccc1Cl | -37.6% | 
O=C(C1CCN(Cc2ccc(Cl)cc2)CC1)N1CCN(Cc2ccc3c(c2)OCO3)CC1 |  | 50.1 µM (active)
COc1ccc2oc(=N)c(C(=O)Nc3ccc(Br)cc3)cc2c1 | -3.61% | 
Cc1cc(N=Nc2ccc3ccccc3c2)ccc1O |  | 28.2 µM (active)
CC1(C)NC(=O)N(CCOc2cccc(Oc3ccccc3)c2)C1=O | 2.52% | 
Cc1cccc(NC(=O)Cn2cc(S(=O)(=O)Cc3ccccc3Cl)c3ccccc32)c1 | -9.86% | 
CN(C)CCCN(C(=O)c1ccc(S(=O)(=O)N2CCCc3ccccc32)cc1)c1nc2ccc(F)cc2s1 |  | 28.2 µM (active)
O=C(CSc1ccccc1)Nc1ccc(C(=O)Nc2cccc(O)c2)cc1 | 3.89% | 
COc1ccc(OCCn2cc(C(=O)C3CCCCC3)c3ccccc32)cc1 | 15.3% [at 57.1 µM] | 
Nc1ccc(C(=O)NCc2ccccc2)cc1 | -7.75% | 
COc1cc(OC)c2ccc(=O)oc2c1C(CCN1CCN(c2ccccc2)CC1)c1ccc2c(c1)OCO2 (configuration not stated) |  | 25.1 µM (active)
COc1ccc(NC(=O)Cn2c(=O)cc(C)c3c(C)nn(-c4cccc(Cl)c4C)c32)cc1OC | 6.48% | 
CN(C)C(=O)c1coc2nc3ccccc3nc12 | -3.28% | 
Cc1cccc(C)c1Nc1c(-c2ccccc2O)nc2ncccn12 | -2.78% | 
O=C(Nc1ccc(C(=O)O)c(O)c1)c1ccccc1 | -17.5% | 
CCc1nnc(NC(=O)c2ccc(S(=O)(=O)NC3CCCCC3)cc2)s1 | 2.26% | 
CC1=C(C(=O)OCc2ccc(C)cc2)C(c2ccccc2Cl)CC(=O)N1 (configuration not stated) | -7.46% | 
COc1ccc(C(=O)/C=C/c2ccc(-c3ccccc3)cc2)cc1CSCC(=O)O | -9.18% | 
Cc1cc(C)cc(NC(=O)CSc2oc(-c3ccccc3)nc2S(=O)(=O)c2ccc(Cl)cc2)c1 | -13% | 
C/C(=C\C(=O)c1cccnc1)Nc1ccc(C)c(C)c1 |  | 50.1 µM (active)
COc1ccc(CCNC(=O)C(=O)NCC2OCCN2S(=O)(=O)c2ccc(F)cc2)cc1OC (configuration not stated) | -2.74% | 

Structure (SMILES) | activity change, negative = inhibition | Potency
Cc1cc(/C=C2/SC(=O)N(CC(=O)N3CCCC3)C2=O)c(C)n1C | -31.3% | 
Oc1ccc(CNc2ccccc2O)cc1 |  | 44.7 µM (active)
CCOCCCNC(=O)c1c(NC(=O)c2nc(SC)ncc2Cl)sc2c1CCCC2 | -6% | 
O=C(CN1CCCC1)N1CCN(c2ccccc2)CC1 | -2.41% | 
Cc1cccn2c(=O)c3cc(C(=O)NC(C)c4ccccc4)c(=N)n(CCCO)c3nc12 (configuration not stated) | 0.391% | 
O=C(Nc1cccnc1)c1ccc(Cl)cc1[N+](=O)[O-] | -25.8% | 
COc1ccc(NC(=O)c2sc3nc(-c4cc5cccc(OC)c5oc4=O)[nH]c(=O)c3c2C)cc1 | 5.3% | 
Cc1ccc(OCc2n[nH]c(=S)n2-c2ccccc2)cc1 | -27.8% | 
NC(=O)CSc1nnc(NC(=O)c2ccc3ccccc3c2)s1 | 5.1% | 
COc1ccc(CNC(=O)CCN2C(=O)c3ccccc3C2=O)cc1 | -3.11% | 
CCCCCn1c(=O)[nH]c2cc(C(=O)Nc3cc(C)cc(C)c3)ccc2c1=O | 3.99% | 
CCc1ccc(NC(=O)c2cc(S(=O)(=O)NC3CCCCCC3)ccc2F)cc1 | -1.62% | 
Cc1ccc(OCCSc2nc(-c3cccs3)nc3cc(=O)[nH]n23)cc1Cl |  | 50.1 µM (active)
CC1Cc2ccccc2N1CC(=O)Nc1ccc(S(N)(=O)=O)cc1 (configuration not stated) |  | 79.4 µM (active)
Cc1csc(SCC(=O)Nc2sccc2C#N)n1 |  | 56.2 µM (active)
COc1ccc2oc(=O)cc(CN3CCOCC3)c2c1 | 7.09% | 
COc1ccc(Cn2ccc3nc(C)c(C(=O)Nc4ccc(C)c(F)c4)cc3c2=O)cc1 | 0.0031% | 
COc1ccc(-n2c(=O)c3sc4ccccc4c3n(CC(=O)Nc3cccc(C)c3)c2=O)cc1 | -6.4% | 
CC1CCC(NC(=O)CNC(=O)c2ccc3ccccc3c2)CC1 (configuration not stated) | -25.2% | 
CCOc1ccc(Nc2ncnc3scc(-c4ccc(OC)cc4)c23)cc1 | -2.31% | 
COc1ccc(N(Cc2ccc(N(C)C)cc2)C(=O)c2ccc(S(C)(=O)=O)cc2)cc1 |  | 39.8 µM (active)
Cc1ccc(C(=O)N2CCc3cc(CNC(=O)c4ccc(Br)cc4)ccc32)cc1 | -10.7% | 
COc1ccc(Br)cc1/C=N/NC(=O)c1cccc(S(=O)(=O)N2CCOCC2)c1 | -15.1% | 
O=C(NCCCn1ccnc1)c1cc(-c2ccccc2)on1 | -27.5% | 
O=C(CSc1oc(-c2ccco2)nc1S(=O)(=O)c1ccccc1)c1ccc(Cl)cc1 | -11.8% | 
Cc1oc2ccc(O)c(CN3CCC(C)CC3)c2c1C(=O)Nc1ccccc1 | -11.6% | 
